About 83,000 compounds went through this panel and 20% of them were active in at least one assay; those are over-represented in the sample as a whole.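 Single-dose data. Exposure time 48 hours. Values below 10 considered active.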 A number with no mark means an inactive call. The source made the active and inactive calls.

The text below walks through data of PubChem BioAssay (NCI).

Some test systems named below: NCI-H23 lung; NCI-H226 lung; NCI-H322M lung; HOP-62 NSCLC; NCI-H460 lung; HOP-92 NSCLC; NCI-H522 lung; A549/ATCC NSCLC; COLO 205 colon; DU-145 prostate; K-562 leukemia; MALME-3M melanoma; MDA-MB-231 breast; RXF 393 renal; SF-268 CNS; SF-295 CNS; SF-539 CNS; UACC-257 melanoma; M14 melanoma; 786-0 renal.
Common to all, as to test: NCI-60 one-dose screen, 48 h (100 = growth as untreated, 0 = no growth, -100 = all killed)
What all share (conditions): 10 µM

For the molecule `CC(=O)Nc1c(C)cc(C)cc1C`, the growth in the assay with NCI-H23 lung was 101%; with NCI-H226 lung it was 101%; in the assay on NCI-H322M lung, 103%; with HOP-62 NSCLC, 109%; in the assay with NCI-H460 lung, 105%; with HOP-92 NSCLC, 69%. Further, the growth with NCI-H522 lung is 94%; in the assay with A549/ATCC NSCLC it was 102%; in the assay on COLO 205 colon it was 110%; in the assay with DU-145 prostate, 101%; in the assay with K-562 leukemia it was 96.3%; with MALME-3M melanoma it was 102%. In addition, the growth is 114% in the assay on MDA-MB-231 breast; 113% in the assay with RXF 393 renal; 95.4% in the assay with SF-268 CNS; 94.3% in the assay on SF-295 CNS; 103% in the assay on SF-539 CNS; 104% with UACC-257 melanoma. In the assay with M14 melanoma, the growth was 101%.

With `Nc1ccc(CC(=O)O)c(N)c1`, the growth in the assay on NCI-H23 lung is 92.3%; with NCI-H226 lung, 92%; in the assay with NCI-H322M lung, 97.6%; in the assay on HOP-62 NSCLC, 102%; in the assay with NCI-H460 lung, 103%; in the assay with HOP-92 NSCLC it was 94.5%. For the same molecule, the growth with NCI-H522 lung was 99.3%; with A549/ATCC NSCLC, 99.7%; in the assay with 786-0 renal it was 107%; in the assay on K-562 leukemia, 104%; in the assay on MALME-3M melanoma, 94.3%; in the assay on MDA-MB-231 breast, 103%. Moreover, the growth with RXF 393 renal was 102%; in the assay on SF-268 CNS, 94%; in the assay with SF-295 CNS it was 104%; in the assay with SF-539 CNS, 102%; with UACC-257 melanoma, 101%; with M14 melanoma, 100%.

`O=C(c1ccc(Cl)cc1)c1ccccc1Cl`: the growth is 91.2% in the assay with NCI-H23 lung; 99.9% in the assay on NCI-H226 lung; 97.9% in the assay on NCI-H322M lung; 93.7% in the assay with HOP-62 NSCLC; 103% in the assay on NCI-H460 lung; 78.2% in the assay with HOP-92 NSCLC. Moreover, the growth was 90.7% in the assay on NCI-H522 lung; 95.1% with A549/ATCC NSCLC; 93.6% with 786-0 renal; 123% in the assay with DU-145 prostate; 96.8% in the assay on K-562 leukemia; 103% in the assay with MALME-3M melanoma. Moreover, the growth in the assay with MDA-MB-231 breast is 101%; in the assay with RXF 393 renal it was 93.3%; in the assay with SF-268 CNS it was 111%; in the assay with SF-295 CNS, 92.3%; in the assay with SF-539 CNS it was 89%; in the assay with UACC-257 melanoma, 93.6%.

In the case of `CN(C)CCN(C)CC(C)(C)C(=O)/C=C/c1ccc(Cl)cc1`, the growth with NCI-H23 lung was 5.94% (active); with NCI-H226 lung, -3.14% (active); in the assay with NCI-H322M lung, 5.34% (active); with HOP-62 NSCLC, 3.79% (active); in the assay with NCI-H460 lung, -14.9% (active); with HOP-92 NSCLC, -24.9% (active). Moreover, the growth with NCI-H522 lung is -62.6% (active); in the assay on A549/ATCC NSCLC, 8.12% (active); in the assay with 786-0 renal, -22.5% (active); with COLO 205 colon it was -86.5% (active); with DU-145 prostate, 6.16% (active); with K-562 leukemia, 4.79% (active). Further, the growth in the assay on MALME-3M melanoma is -27.7% (active); in the assay on RXF 393 renal, -82.8% (active); with SF-295 CNS, 20.5%; in the assay on SF-539 CNS it was -25.9% (active); in the assay on UACC-257 melanoma, 23.1%; in the assay on M14 melanoma it was -64.4% (active).

Turning to `CCCCCCCCCCCCCCCCC1CC(=O)OC1=O` (stereo not drawn), the growth in the assay with NCI-H23 lung was 107%; with NCI-H226 lung, 103%; in the assay on NCI-H322M lung, 114%; with HOP-62 NSCLC, 95.2%; in the assay on NCI-H460 lung, 118%; in the assay with HOP-92 NSCLC, 125%. Further, the growth with NCI-H522 lung was 98.6%; with A549/ATCC NSCLC it was 98.5%; in the assay with COLO 205 colon, 111%; in the assay with DU-145 prostate, 121%; with MALME-3M melanoma it was 114%; in the assay on MDA-MB-231 breast, 98.3%. In addition, the growth is 116% in the assay with RXF 393 renal; 113% with SF-268 CNS; 99.3% in the assay with SF-295 CNS; 104% in the assay on SF-539 CNS; 104% in the assay on UACC-257 melanoma.

For `O=C(NN=C1CCCCC1)C(=O)NN=C1CCCCC1`, the growth with NCI-H23 lung is 105%; with NCI-H226 lung, 101%; in the assay on NCI-H322M lung, 124%; with HOP-62 NSCLC it was 98.1%; in the assay on NCI-H460 lung, 117%; in the assay on HOP-92 NSCLC, 101%. Besides, the growth with NCI-H522 lung was 98.7%; with A549/ATCC NSCLC it was 116%; in the assay with 786-0 renal, 105%; in the assay with DU-145 prostate, 121%; in the assay on K-562 leukemia, 81.1%; in the assay on MALME-3M melanoma, 127%. Further, the growth in the assay with MDA-MB-231 breast was 113%; in the assay on RXF 393 renal, 107%; with SF-268 CNS, 99.1%; in the assay on SF-295 CNS, 113%; in the assay on SF-539 CNS, 101%; in the assay with UACC-257 melanoma it was 108%.

In the case of `Cc1cccc(C(=O)N(C(C)C)C(C)C)c1`, the growth in the assay on NCI-H23 lung was 102%; in the assay with NCI-H226 lung, 87.7%; with NCI-H322M lung it was 104%; with HOP-62 NSCLC it was 86.4%; with NCI-H460 lung it was 99.2%; with HOP-92 NSCLC, 79.6%. Further, the growth with NCI-H522 lung was 79.9%; with A549/ATCC NSCLC, 86.3%; in the assay with 786-0 renal, 99.7%; in the assay on DU-145 prostate, 103%; in the assay on K-562 leukemia it was 104%; with MALME-3M melanoma it was 95.5%. The growth in the assay with MDA-MB-231 breast was 109%; in the assay on RXF 393 renal, 107%; in the assay with SF-268 CNS, 99%; in the assay with SF-295 CNS it was 90.4%; in the assay on SF-539 CNS, 96.3%; in the assay with UACC-257 melanoma, 87.3%. The growth in the assay with M14 melanoma was 96.1%.

Regarding `CC1CCC(C(=O)O)N1` (stereo not drawn), the growth in the assay on NCI-H23 lung was 89.2%; in the assay on NCI-H226 lung it was 97.3%; in the assay on NCI-H322M lung, 95.2%; in the assay on HOP-62 NSCLC it was 93.9%; in the assay on NCI-H460 lung, 115%; in the assay on HOP-92 NSCLC it was 102%. The growth is 91.3% in the assay with NCI-H522 lung; 99.4% in the assay with A549/ATCC NSCLC; 100% in the assay on 786-0 renal; 98.4% with K-562 leukemia; 102% in the assay on MALME-3M melanoma; 102% in the assay on MDA-MB-231 breast. Also, the growth with RXF 393 renal was 109%; with SF-268 CNS it was 97.5%; in the assay with SF-295 CNS it was 101%; with SF-539 CNS it was 95%; with UACC-257 melanoma, 103%; with M14 melanoma it was 102%.

Regarding `CCCCCCCCCCCCCC(=O)Oc1ccc[nH]c1=O`, the growth with NCI-H23 lung was 105%; in the assay on NCI-H226 lung, 92.7%; in the assay with NCI-H322M lung, 87%; with HOP-62 NSCLC, 94.1%; in the assay with NCI-H460 lung, 105%; with HOP-92 NSCLC it was 84.9%. For the same molecule, the growth in the assay with NCI-H522 lung is 90.7%; in the assay with A549/ATCC NSCLC, 89.4%; in the assay on 786-0 renal, 89.7%; with COLO 205 colon it was 112%; in the assay with DU-145 prostate, 103%; in the assay with K-562 leukemia, 90%. Besides, the growth in the assay on MALME-3M melanoma is 95.2%; in the assay with RXF 393 renal it was 113%; with SF-295 CNS it was 97.1%; with SF-539 CNS, 99%; in the assay on UACC-257 melanoma, 84.3%; in the assay on M14 melanoma, 101%.
